Compounds with a hit are over-represented: about 11% of the library has one in this group of screens.
PNC assembly inh – High Content Assay for Compounds that inhibit the Assembly of the Perinucleolar Compartment; 3.1% of 140,000 active; AID 2417, 2010; PC3M PTB-GFP, PNC prevalence imaging, 16 h; active compounds read low; activity change (PNC), negative = inhibition, % at 10 µM;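 active means readout at or below -70, meaning at least 70% loss of cells showing the perinucleolar compartment, a nuclear body marking cancer cells; inconclusive means readout between -30 and a set limit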
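Compounds are pinned in duplicate onto adhered PC3M cells stably expressing GFP-tagged PTB and incubated 16 h at 37 C. Cells are then fixed, nuclei stained with Hoechst, and PNC-positive cells counted.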
CBFb-RUNX1 inh – qHTS Assay for Compounds Blocking the Interaction Between CBF-beta and RUNX1 for the Treatment of Acute Myeloid Leukemia; Runt-related transcription factor 1 (Homo sapiens) + Core-binding factor subunit beta …; AlphaScreen CBFb-His/RUNX1-biotin binding, biochemical; Potency, µM (series often up to 59.8 µM), actives largely listed as inhibitors; 230,000 tested, under 10 active; AID 1477, 2009
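CBFb-His/RUNX1-biotin, 30 nM each, preincubated 20 min RT; compound 15 min RT; Ni + streptavidin beads 50 ng each, 90 min RT; AlphaScreen read.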
HPGD block – qHTS Assay for Inhibitors of HPGD (15-Hydroxyprostaglandin Dehydrogenase); 15-hydroxyprostaglandin dehydrogenase [NAD(+)] (Homo sapiens), P15428; purified HPGD, NADH fluorescence kinetic, PGE2 substrate; Potency, µM, actives largely listed as inhibitors; 4.3% of 150,000 active; active means well fitted inhibition curve with a large enough effect, not every such curve was filed as active; inconclusive means small, poorly fitted or top-dose-only effect, or another doubt; inactive means no such curve, though single readings can be large or run the other way
Target sequence (P15428 whole entry, looked up): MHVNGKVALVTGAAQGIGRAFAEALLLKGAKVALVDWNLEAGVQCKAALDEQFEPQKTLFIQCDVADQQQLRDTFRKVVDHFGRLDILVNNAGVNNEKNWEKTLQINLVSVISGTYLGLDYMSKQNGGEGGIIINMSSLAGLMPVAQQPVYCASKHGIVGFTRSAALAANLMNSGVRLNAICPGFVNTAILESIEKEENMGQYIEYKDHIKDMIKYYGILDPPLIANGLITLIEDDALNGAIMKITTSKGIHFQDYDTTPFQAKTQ
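20 nM HPGD preincubated 15 min at room temperature with compound in 50 mM Tris-HCl pH 8, 0.01% Tween 20. Started with 1 mM NAD+ and 30 uM prostaglandin E2; NADH fluorescence (360/450 nm) read 5 times over 30-s intervals, last minus first.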
HTT cytoprotect – qHTS Multiplex Assay to Identify Dual Action Probes in a Cell Model of Huntington: Cytoprotection (ATP). PC12 HTT-Q103 induced, cytoprotection, ATP luminescence, 40 h. Potency, µM (highest dose often 56.4 µM), hits mostly activators. 0.14% of 230,000 active. AID 1471, 2008; further: nearly all actives have a fitted effect of over 45% in size
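PC12 cells stably carrying ecdysone-inducible Htt exon 1 (Q103)–GFP were induced with 100 nM tebufenozide (final) alongside library compounds in a dose series. Cytoprotection was scored as retained ATP by ATPlite luminescence.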
HttQ103 aggreg – qHTS Multiplex Assay to Identify Dual Action Probes in a Cell Model of Huntington: Aggregate Formation (GFP); 1.1% of 220,000 active; PC12 HttQ103-GFP aggregates, Acumen cytometry, 40 h; AID 1688, 2009; Potency, µM (highest dose often 46.1 µM), actives largely listed as inhibitors; further: nearly all actives have a fitted effect of over 60% in size
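Quantitative HTS on tebufenozide-induced (100 nM) PC12 cells stably expressing polyQ103 Huntingtin exon 1–GFP. Reduction of bright GFP aggregates, detected by laser scanning cytometry after lysis, identified actives across the titration.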
ALDH1A1 inh – qHTS Assay for Inhibitors of Aldehyde Dehydrogenase 1 (ALDH1A1) | Purified ALDH1A1, NADH fluorescence, propionaldehyde substrate | 7.3% of 220,000 active | AID 1030, 2008 | Potency, µM (top dose mostly 75.3 µM), actives largely listed as inhibitors; active means well fitted inhibition curve with a large enough effect, not every such curve was filed as active; inconclusive means small, poorly fitted or top-dose-only effect, or another doubt; inactive means no such curve, though single readings can be large or run the other way
Hits are given with their value; i = inactive; ? = inconclusive; nt = not tested or not shown; [ ] = another dose, or the depositor's remark. Unless noted, the call rests on the fitted dose curve; in most records, active means well fitted curve in the direction sought with a large enough effect; inconclusive means small, poorly fitted or top-dose-only effect, or another doubt; inactive means no such curve, though single readings can be large; an effect the other way counts as inactive or inconclusive.

SMILES	PNC assembly inh	CBFb-RUNX1 inh	HPGD block	HTT cytoprotect	HttQ103 aggreg	ALDH1A1 inh
O=C(Nc1ccccc1)C(=O)Nc1cccnc1	nt	i	nt	i[10 µM]	i[9.22 µM]	i
O=c1oc2ccccc2c(O)c1CN1CCCCC1	i	i	i	i[10 µM]	i	14µM
COc1ccc(C(=O)CSc2[nH]c(=O)cc(C(F)(F)F)c2C#N)cc1	nt	i	nt	i[10 µM]	i[9.22 µM]	17.8µM
COc1ccc(C2C=C3CNS(=O)(=O)C3CC2OC(=O)c2cccc(C)c2)cc1 (centres undefined)	nt	i	nt	nt	nt	nt
Cc1nc(SCn2nnc3ccccc3c2=O)nc(C)c1C	?	i	14.1µM	i[10 µM]	i	?
NC(=O)C/C=C\CC(N)=O	nt	nt	i	i[10 µM]	nt	i[13.5 µM]
COc1ccccc1NC(=S)NC(=O)CCCOc1ccc(Cl)cc1Cl	i	i	i	i	i[9.22 µM]	11µM
Cc1nnc(N/N=C/c2ccc(-c3ccc(Br)cc3)o2)n1N	nt	i	nt	i	i	7.9µM
CN(C)c1ccc(NC(=O)CN2CCN(S(=O)(=O)c3cc(Cl)ccc3Cl)CC2)cc1	i	?	i	i	i	?
CCNC(=S)Nc1scc(-c2ccccc2)c1C(=O)OCC	i	i	i	nt	14µM	28µM
CC[C@@]1(c2ccccc2)NC(=O)NC1=O	nt	i	nt	nt	nt	nt
O=C(CN1CCN(Cc2ccc(Cl)cc2)CC1)N/N=C/C=C/c1ccccc1[N+](=O)[O-]	i	i	i	i[10 µM]	i	?
C=CCOC(=O)C(C(C)=O)C(NC(=O)OC)c1ccc(F)cc1 (centres undefined)	nt	i[13.1 µM]	nt	i[10 µM]	nt	i[13.5 µM]
N[C@@H](Cc1ccnnc1)C(=O)O	nt	nt	i	i[10 µM]	nt	i[13.5 µM]
COCCn1c(=O)c(-c2ccc(OC)cc2)nc2cnc(OCc3ccccc3)nc21	nt	nt	nt	i	nt	?
CCC(=O)Nc1cccc(Br)c1	-116	i	i	i	i	i
Cc1ccc(CNC(=O)CC2C(=O)Nc3c2c(=O)n(C)c(=O)n3Cc2ccccc2)cc1 (centres undefined)	i	i	i	i	i	i
CC(C)C[C@H](NC(=O)CNC(=O)[C@@H]1CCCN1C(=O)[C@H](CCCNC(=N)N)NC(=O)[C@H](CC(=O)O)NC(=O)[C@@H](NC(=O)[C@H](CC(N)=O)NC(=O)[C@@H](NC(=O)[C@H](CC(=O)O)NC(=O)CNC(=O)[C@@H](NC(=O)[C@@H](NC(=O)[C@H](C)NC(=O)[C@@H](N)CCC(N)=O)[C@@H](C)O)C(C)C)C(C)C)[C@@H](C)O)C(=O)N[C@@H](CC(C)C)C(=O)N[C@@H](CC(=O)O)C(=O)N[C@@H](CC(C)C)C(=O)N[C@@H](CCCCN)C(=O)O	nt	i	nt	nt	nt	nt
CCc1cc2c(NCC3CCCO3)ncnc2s1 (centres undefined)	i	i	14.1µM	i[10 µM]	?	?
O=C(O)c1ccc(N2C(=O)CC(N3CCC(c4nc5ccccc5[nH]4)CC3)C2=O)cc1 (centres undefined)	nt	i	nt	i	i	31.6µM
CCOC(=O)c1sc(SCC(=O)Nc2ccc(N(C)C)cc2)nc1N	?	i	i	i[10 µM]	i	22µM
CCOC(=O)CSc1nc(-c2ccccc2)ns1	nt	i	nt	nt	i	?
Cc1c(C(=O)NNc2cc(=O)n(C)c(=O)n2C)cccc1[N+](=O)[O-]	nt	i	nt	i[10 µM]	i[9.22 µM]	i
Cc1cc(C)cc(OCC(=O)Nc2ccc3c(c2)OCCO3)c1	nt	i	nt	i	i	?
Cc1ccc(-c2cc(C(=O)NCCCN3CCOCC3)no2)cc1	i	i	i	i	3.16µM	i
C=CCN1C(=O)CSc2ccc(C(=O)NCCC3=CCCCC3)cc21	i	i	i	i	i[9.22 µM]	13µM
O=C(C1CCCN(Cc2ccccc2Br)C1)N1CCCCC1 (centres undefined)	i	i	25µM	i	i	i
Cc1ccc(C(=O)CCNc2ccc(Br)cc2)o1	i	i	i	i[0.074 µM]	?	11.2µM
CCn1c(SCC(=O)N/N=C/C=C/c2ccco2)nc2ccccc21	i	?	i	i[10 µM]	?	13µM

Bioassay records as filed in PubChem BioAssay.
